Source: PubChem
FAS-TE inh: FAS thioesterase domain inhibitors, primary screen, biochemical, fluorescence intensity, uHTS | Fatty acid synthase (Homo sapiens), P49327 | recombinant FAS-TE, OMFH fluorogenic substrate, fluorescence endpoint | inhibition, % at 15 µM | 360,000 compounds, 0.67% hits;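 active = compounds whose normalised, plate-corrected inhibition of enzyme fluorescence in the single-dose primary screen is 50% or more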;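 also: 0% = DMSO with enzyme and 100% = substrate without enzyme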
Target sequence (P49327 whole entry, looked up, the tested form may be a part): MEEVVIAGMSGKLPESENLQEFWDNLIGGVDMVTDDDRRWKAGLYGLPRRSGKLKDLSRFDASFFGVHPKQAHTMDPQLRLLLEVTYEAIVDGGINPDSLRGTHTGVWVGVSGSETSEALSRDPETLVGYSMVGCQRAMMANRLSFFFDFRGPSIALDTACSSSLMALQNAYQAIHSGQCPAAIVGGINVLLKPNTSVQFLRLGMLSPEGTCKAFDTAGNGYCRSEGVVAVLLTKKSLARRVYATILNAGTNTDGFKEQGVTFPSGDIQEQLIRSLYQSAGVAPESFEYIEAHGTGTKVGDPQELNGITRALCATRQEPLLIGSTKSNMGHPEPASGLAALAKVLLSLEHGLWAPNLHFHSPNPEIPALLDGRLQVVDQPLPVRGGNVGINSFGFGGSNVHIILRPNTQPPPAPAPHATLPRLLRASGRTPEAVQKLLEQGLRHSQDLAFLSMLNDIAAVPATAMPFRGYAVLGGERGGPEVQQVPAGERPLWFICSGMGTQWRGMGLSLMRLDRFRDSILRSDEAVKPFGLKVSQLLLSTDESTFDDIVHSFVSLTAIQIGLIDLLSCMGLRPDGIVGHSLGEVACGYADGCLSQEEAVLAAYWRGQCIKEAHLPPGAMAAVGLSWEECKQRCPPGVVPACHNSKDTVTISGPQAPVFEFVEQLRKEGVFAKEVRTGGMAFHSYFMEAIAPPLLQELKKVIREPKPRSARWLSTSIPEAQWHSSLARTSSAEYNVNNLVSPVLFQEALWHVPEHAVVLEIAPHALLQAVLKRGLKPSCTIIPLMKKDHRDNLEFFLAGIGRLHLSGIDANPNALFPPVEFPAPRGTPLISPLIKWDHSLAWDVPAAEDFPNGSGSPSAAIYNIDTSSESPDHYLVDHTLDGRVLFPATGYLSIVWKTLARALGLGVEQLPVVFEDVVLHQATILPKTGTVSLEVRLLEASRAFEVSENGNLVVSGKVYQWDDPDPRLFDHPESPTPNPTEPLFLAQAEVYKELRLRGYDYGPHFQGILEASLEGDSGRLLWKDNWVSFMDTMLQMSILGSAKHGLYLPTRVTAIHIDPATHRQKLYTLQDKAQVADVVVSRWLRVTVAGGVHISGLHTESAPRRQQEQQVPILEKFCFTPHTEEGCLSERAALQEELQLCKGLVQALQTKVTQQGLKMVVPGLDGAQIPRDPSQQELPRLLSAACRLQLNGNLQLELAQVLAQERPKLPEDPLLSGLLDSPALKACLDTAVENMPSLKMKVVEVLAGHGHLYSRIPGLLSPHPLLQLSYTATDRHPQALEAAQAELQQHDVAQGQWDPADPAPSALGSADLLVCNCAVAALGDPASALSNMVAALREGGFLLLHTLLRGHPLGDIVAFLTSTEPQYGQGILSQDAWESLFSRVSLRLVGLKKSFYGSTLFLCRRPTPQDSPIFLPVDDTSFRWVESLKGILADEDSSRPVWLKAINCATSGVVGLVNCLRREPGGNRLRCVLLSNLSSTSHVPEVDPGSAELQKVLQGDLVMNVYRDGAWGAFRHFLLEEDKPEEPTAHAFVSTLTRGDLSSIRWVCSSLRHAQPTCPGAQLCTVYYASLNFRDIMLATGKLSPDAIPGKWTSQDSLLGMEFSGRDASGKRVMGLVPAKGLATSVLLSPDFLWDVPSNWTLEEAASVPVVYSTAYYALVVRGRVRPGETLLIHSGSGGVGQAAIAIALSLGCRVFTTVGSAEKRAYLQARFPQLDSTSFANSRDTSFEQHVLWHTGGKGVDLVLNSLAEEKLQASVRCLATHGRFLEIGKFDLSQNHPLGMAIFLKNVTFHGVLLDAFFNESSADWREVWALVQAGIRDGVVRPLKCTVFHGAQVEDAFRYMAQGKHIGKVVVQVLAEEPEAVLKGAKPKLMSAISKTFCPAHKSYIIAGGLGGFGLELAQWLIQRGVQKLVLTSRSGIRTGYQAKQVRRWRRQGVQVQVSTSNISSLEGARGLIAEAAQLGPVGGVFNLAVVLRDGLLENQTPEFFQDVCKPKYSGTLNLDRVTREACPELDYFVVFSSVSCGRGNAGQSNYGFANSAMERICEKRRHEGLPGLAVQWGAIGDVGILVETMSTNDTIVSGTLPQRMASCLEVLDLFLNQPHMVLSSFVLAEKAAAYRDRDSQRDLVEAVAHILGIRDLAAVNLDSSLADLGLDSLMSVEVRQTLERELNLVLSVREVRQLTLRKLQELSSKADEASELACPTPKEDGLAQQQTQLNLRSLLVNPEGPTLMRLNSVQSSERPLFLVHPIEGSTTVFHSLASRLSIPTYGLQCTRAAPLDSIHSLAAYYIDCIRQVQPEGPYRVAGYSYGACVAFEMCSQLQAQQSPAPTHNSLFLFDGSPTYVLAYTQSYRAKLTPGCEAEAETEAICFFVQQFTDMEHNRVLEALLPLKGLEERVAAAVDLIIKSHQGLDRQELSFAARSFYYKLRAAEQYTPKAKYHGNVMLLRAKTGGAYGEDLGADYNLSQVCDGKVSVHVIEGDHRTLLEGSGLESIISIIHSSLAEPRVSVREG
NR3A LBD binder: binders of NR3A ligand-binding domain, primary screen, biophysical, differential scanning fluorimetry, uHTS. 340,000 compounds, 2.5% hits. Tm shift relative to glycine control, % at 25 µM. Glutamate receptor ionotropic, NMDA 3A (GRIN3A) ligand-binding domain. AID 1259313, 2017. NR3A LBD differential scanning fluorimetry, Tm shift; 0% = protein alone, 100% = glycine-bound protein;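 active = melting temperature shift of at least 10% of the positive control shift, at one fixed dose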
pCIP destab: p/CIP-EGFP fusion destabilizers, primary screen, fluorescence, F442A cells | Q05BA5 | 16 h | decrease of EGFP signal, % at 10 µM | 290,000 compounds, 0.01% hits;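 active = EGFP signal decrease of at least 30% at 10 µM or well 3 SD below plate mean, unless failing retest; inactive = the rest, including hits failing retest or dose response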
MIN6 prolif: inducers of MIN6 beta-cell proliferation, primary screen, ATP luminescence, uHTS | MIN6 cells proliferation, ATPlite luminescence, 48 h; cells starved in 0.2% serum; 100% = growth in 10% serum | proliferation, % at 10 µM | 330,000 compounds, 0.29% hits | AID 2380, 2010;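 active = compounds whose signal lies at least 3.5 SD above the mean of all wells on their plate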;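 also: 0% = DMSO-treated cells in low-serum medium and 100% = 10% serum control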
MPTP inh: mitochondrial permeability transition pore inhibitors, primary screen, biochemical, isolated mouse mitochondria, absorbance; Ca2+ swelling absorbance, 30 min; inhibition, % at 10 µM; 360,000 compounds, 1.4% hits;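 active = inhibition of 50% or more, scaled per plate between neutral and stimulator controls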;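 also: 0% = DMSO wells given calcium and 100% = 1 mM EGTA wells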
FAS-TE inh conf: FAS thioesterase domain inhibitors, confirmation, biochemical, fluorescence intensity, single concentration; inhibition, % at 15 µM; 2,300 compounds, 45% hits; shares compounds with FAS-TE inh; recombinant FAS-TE, OMFH fluorogenic substrate; AID 624325, 2012;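 active = compounds inhibiting the enzyme by at least 50% at 15 µM in any one of the replicates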;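 also: 0% = enzyme with DMSO only and 100% = wells lacking enzyme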
Numbers without * were called inactive; nt = no result shown. Shown are actives, neighbours in structure and some others; about 4.1% of the full set was active somewhere.

SMILES	FAS-TE inh	NR3A LBD binder	pCIP destab	MIN6 prolif	MPTP inh	FAS-TE inh conf
CCNC(=S)Nc1ccc(Cl)cc1	-9	-2	-10	1	2	nt
O=C(Cn1c(=O)c2sccc2n(Cc2cccc([N+](=O)[O-])c2)c1=O)NCCc1ccccc1	57*	-8	-8	-2	0	63*
Cc1ccc(NC(=O)C(OC(=O)c2ccc(C=O)cc2)c2ccccc2)cc1Cl (stereo not given)	50*	6	-12	-6	21	11
COc1ccc(NC(=O)c2nc3nccc(C)n3n2)cc1S(=O)(=O)N1CCOCC1	-9	-1	nt	-3	1	nt
CC(C)(C)c1cc(Br)c(O)c(N=Nc2ccc(S(=O)(=O)N3CCOCC3)cc2)c1	84*	-5	-10	-5	3	49*
Cc1cc(C(=O)Nc2ccon2)cs1	-10	-2	-21	0	0	nt
Cc1ccc(NC(=S)N(Cc2cccs2)Cc2cc3cc(C)ccc3[nH]c2=O)cc1	72*	1	-6	-1	2	29
CNC(=O)OCc1ncn(-c2ccccc2)c1COC(=O)NC	-2	nt	nt	nt	0	nt
Cc1cc(C)c(-c2cc(NC(=O)COC(=O)c3ccc(C#N)cc3)n(-c3ccccc3)n2)cc1C	49	-21	0	-1	5	nt
CC(=O)c1cccc2c1OC(C)C(=O)N2Cc1ccc(Cl)cc1 (stereo not given)	57*	nt	nt	nt	0	62*
COCC(C)n1c(SCC(=O)Nc2c(C)n(C)n(-c3ccccc3)c2=O)nc2ccccc2c1=O (stereo not given)	-2	4	nt	-2	-2	nt
COC(=O)C1=C(C(=O)OC)[C@@H]2N(C)c3ccc(OC)cc3[C@@]23C[C@@H](C(=O)OC)N(S(=O)(=O)c2ccc([N+](=O)[O-])cc2)C3=N1	66*	-3	-4	-1	1	27
COc1ccc(C2=NN(C(=O)CSc3nc(=O)n4cccc(C)c4n3)C(c3ccc(C)cc3)C2)cc1 (stereo not given)	90*	0	nt	-4	-3	35
Cc1ccc(-c2nnc(NCc3nc4ccccc4[nH]3)c3ccccc23)cc1S(=O)(=O)N1CCCCC1	69*	2	-5	-3	0	21
CN(C(=O)c1ccc(NC(=O)Cc2cccc(NC(=O)C3CCCN(S(=O)(=O)c4cccc([N+](=O)[O-])c4)C3)c2)cc1)C1CC1 (stereo not given)	28	9	nt	nt	-2	nt
CCOc1ccccc1OCCCNCc1ccco1	-9	2	-1	0	1	nt
O=c1oc(-c2ccco2)nc2sc3c(c12)CCCC3	66*	-1	1	-1	2	24
CC(C)(C)c1ccc(C(=O)NC(=S)Nc2sc3c(c2C#N)CCC3)cc1	-1	10	-11	-2	35	nt
CCOc1cccc2cc(C(=O)NCCC3=CCCCC3)c(=O)oc12	87*	1	-9	0	-4	74*
CCOc1ccccc1NC(=O)C(OC(=O)c1ccc(CC)cc1)c1ccccc1 (stereo not given)	27	-1	-1	-5	3	nt
CC(C)(C)N1C(=O)c2ccccc2NC(=O)C1C(=O)NCCc1ccccc1F (stereo not given)	nt	nt	nt	nt	0	nt
O=C(Nc1ccccc1[N+](=O)[O-])OCC=Cc1ccccc1	55*	nt	nt	nt	0	59*
CCOc1ccc(NC(=O)CN(c2ccc([N+](=O)[O-])cc2)S(=O)(=O)c2ccccc2)cc1	55*	4	-6	0	17	37*
C[C@@H]1CN([C@@H](C)CO)C(=O)CCCn2nncc2CO[C@@H]1CN(C)S(C)(=O)=O	-8	nt	nt	nt	-1	nt
O=C(OCC(=O)N1CCc2ccccc2C1)c1cccc([N+](=O)[O-])c1	56*	0	-4	-1	0	67*
SMILES	FAS-TE inh	NR3A LBD binder	pCIP destab	MIN6 prolif	MPTP inh	FAS-TE inh conf
CCOC(=O)c1cc2c(=O)n3cccc(C)c3nc2n(CCCOC)c1=NC(=O)c1cccnc1	54*	1	-21	0	0	12
Cc1nc(Sc2ccccc2)c(C#N)c(C)c1[N+](=O)[O-]	59*	2	7	-2	1	46*
Cc1ccc(NC(=S)N=Nc2c(O)n(C)c3ccc(S(=O)(=O)N4CCOCC4)cc23)cc1	59*	-11	-7	nt	3	27
OCCc1ccc(NCCc2cccs2)cc1	-11	nt	nt	nt	1	nt
COC(=O)c1ccc2nc(C3CCCCC3)c(Cc3cccc(Cl)c3)n2c1	18	nt	nt	nt	-1	nt
CC1CCCC(C)N1C(=O)CN1C(=O)NC2(CCCCCC2)C1=O (stereo not given)	-9	nt	nt	nt	-1	nt
Cc1ccc(C(=O)N2CCC3(CC2)Oc2ccc(F)cc2C(=O)C32CC(c3ccc(Cl)cc3)=NO2)s1 (stereo not given)	87*	1	-4	-8	0	22
O=C(CC12CC3CC(CC(C3)C1)C2)NCC(=O)OCc1cc(=O)oc2ccc3ccccc3c12	55*	-1	8	-2	14	15
Cc1cccc(N2CCN(C(=O)COc3ccc4ccc(=O)oc4c3)CC2)c1C	70*	0	0	2	0	83*
COc1ccc(NC(=O)Nc2cccc3c2O[C@H](CN(C)C(=O)Nc2ccc(C(F)(F)F)cc2)[C@@H](C)CN([C@H](C)CO)C3=O)cc1	52*	0	nt	-2	0	56*
Cc1c(Cl)ccc2c1NC(=O)[C@]21N[C@@H](Cc2ccccc2)[C@H]2C(=O)N(c3ccc(F)cc3)C(=O)[C@H]21	76*	13*	-1	-1	4	20
O=C1N=c2ccc([N+](=O)[O-])cc2=C1c1sc(=O)[nH]c1O	56*	-1	-19	-3	0	66*
CN1C[C@@H]2[C@@H]3C(=O)N(C)C(=O)[C@@H]3[C@](Cc3ccccc3)(C1=O)N2C(=O)c1ccc(Cl)cc1	-9	0	nt	nt	0	nt
Cc1cccc(NC(=S)N=Nc2c(O)n(C)c3ccc(S(=O)(=O)N4CCOCC4)cc23)c1	59*	-8	-12	-5	1	24
CN(C)C(=O)CCSc1nnc(-c2ccncc2)o1	-4	1	-1	2	-1	nt
Cc1cccn2c(=O)c(/C=C(\C#N)S(=O)(=O)c3ccccc3)c(N3CCN(c4ccccc4)CC3)nc12	66*	-1	5	-3	2	0
CCOC(=O)C1CCCN1C(=O)C1(NC(C)=O)CCCC1 (stereo not given)	-7	2	nt	nt	2	nt
